In all, about 290,000 compounds went through this assay and about 570 (0.2%) were called active. Roughly 1% stayed inconclusive and do not appear here. This is one part of a sample in which actives are shown more often than they occur. No stated cut-off is given here; in the data, active means inhibition mostly above about 51% (no sharp cut-off); inconclusive means no clear call, values can overlap the other calls; inactive means mostly below about 53%.
Biological target: Voltage-dependent N-type calcium channel subunit alpha-1B (Homo sapiens) (UniProt Q00975)
Experiment: disruptors of CaV2.2 binding to Mint1 – biochemical, HTRF (AID 2073)
Conditions: HTRF protein-protein interaction, Mint1-CaV2.2, at 20 µM, stronger effect = higher value
[1] = measured here: average of repeat tests

Voltage-dependent N-type calcium channel subunit alpha-1B (Homo sapiens), sequence (Q00975 whole entry, looked up): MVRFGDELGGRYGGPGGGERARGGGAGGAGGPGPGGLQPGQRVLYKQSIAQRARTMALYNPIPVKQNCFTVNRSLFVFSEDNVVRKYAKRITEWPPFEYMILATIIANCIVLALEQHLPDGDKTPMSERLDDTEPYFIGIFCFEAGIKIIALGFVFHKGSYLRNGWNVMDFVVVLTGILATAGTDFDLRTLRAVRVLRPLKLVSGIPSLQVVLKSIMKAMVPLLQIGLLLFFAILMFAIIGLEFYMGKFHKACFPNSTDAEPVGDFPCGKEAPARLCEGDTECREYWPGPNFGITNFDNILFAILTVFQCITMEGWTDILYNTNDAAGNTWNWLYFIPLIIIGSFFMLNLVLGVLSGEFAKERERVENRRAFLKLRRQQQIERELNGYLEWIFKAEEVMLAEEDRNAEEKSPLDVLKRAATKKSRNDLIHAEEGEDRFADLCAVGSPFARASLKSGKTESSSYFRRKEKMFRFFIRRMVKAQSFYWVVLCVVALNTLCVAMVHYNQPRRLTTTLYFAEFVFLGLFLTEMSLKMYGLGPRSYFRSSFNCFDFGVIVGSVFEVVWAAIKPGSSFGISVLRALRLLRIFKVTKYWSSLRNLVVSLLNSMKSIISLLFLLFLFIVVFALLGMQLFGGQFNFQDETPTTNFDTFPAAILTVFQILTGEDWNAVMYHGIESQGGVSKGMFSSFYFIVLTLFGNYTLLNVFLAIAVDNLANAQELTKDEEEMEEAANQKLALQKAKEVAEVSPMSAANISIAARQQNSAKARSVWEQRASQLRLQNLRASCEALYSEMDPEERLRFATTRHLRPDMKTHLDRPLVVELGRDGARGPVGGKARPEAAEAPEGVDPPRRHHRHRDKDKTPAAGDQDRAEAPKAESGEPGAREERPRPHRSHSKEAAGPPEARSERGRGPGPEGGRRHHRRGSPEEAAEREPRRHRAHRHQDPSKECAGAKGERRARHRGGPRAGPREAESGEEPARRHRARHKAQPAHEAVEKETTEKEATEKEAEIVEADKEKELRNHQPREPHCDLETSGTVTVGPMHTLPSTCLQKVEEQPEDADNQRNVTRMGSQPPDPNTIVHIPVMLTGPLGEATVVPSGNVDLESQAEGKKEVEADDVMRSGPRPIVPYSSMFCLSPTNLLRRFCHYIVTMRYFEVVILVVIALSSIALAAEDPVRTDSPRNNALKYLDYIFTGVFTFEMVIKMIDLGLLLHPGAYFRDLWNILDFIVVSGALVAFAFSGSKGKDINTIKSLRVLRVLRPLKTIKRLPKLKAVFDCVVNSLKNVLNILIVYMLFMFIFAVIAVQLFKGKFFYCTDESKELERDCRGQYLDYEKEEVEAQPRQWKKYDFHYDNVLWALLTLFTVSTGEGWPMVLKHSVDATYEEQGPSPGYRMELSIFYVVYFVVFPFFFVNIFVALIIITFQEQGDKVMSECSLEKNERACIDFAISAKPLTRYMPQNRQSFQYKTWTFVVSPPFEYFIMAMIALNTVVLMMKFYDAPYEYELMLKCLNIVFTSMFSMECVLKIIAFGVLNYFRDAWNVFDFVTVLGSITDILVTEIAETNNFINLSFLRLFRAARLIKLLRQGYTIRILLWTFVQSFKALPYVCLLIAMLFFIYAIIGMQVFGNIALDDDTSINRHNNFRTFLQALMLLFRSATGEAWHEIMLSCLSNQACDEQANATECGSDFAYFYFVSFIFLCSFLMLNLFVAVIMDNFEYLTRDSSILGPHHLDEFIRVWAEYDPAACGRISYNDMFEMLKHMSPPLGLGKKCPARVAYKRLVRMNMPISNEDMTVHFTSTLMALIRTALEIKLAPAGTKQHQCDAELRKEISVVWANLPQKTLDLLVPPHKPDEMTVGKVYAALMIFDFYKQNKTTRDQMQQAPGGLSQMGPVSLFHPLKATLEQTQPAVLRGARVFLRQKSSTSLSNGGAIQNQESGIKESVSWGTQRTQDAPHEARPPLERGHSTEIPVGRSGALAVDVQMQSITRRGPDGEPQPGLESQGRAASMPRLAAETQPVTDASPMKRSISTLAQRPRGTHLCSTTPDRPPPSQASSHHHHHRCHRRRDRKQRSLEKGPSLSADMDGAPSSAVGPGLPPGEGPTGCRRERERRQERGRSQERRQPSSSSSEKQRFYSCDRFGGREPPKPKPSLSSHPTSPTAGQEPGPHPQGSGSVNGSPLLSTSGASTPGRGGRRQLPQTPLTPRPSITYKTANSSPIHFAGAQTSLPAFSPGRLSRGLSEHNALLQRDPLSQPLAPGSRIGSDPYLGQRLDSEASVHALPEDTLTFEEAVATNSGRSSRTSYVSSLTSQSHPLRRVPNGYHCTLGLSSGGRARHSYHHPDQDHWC

Structure (SMILES)	inhibition	inhibition [1]
N#CC1=C2SCN(c3ccccc3)CN2C(=O)CC1c1ccccc1Cl (stereo unspecified)	57.1% (inactive)	35.2%
O=C(/C(=N/N=C/c1ccc(O)c(O)c1O)c1ccccc1)c1ccccc1	66.2% (active)	–
O=C(N/N=C\C=C\c1ccco1)c1cc(-c2ccc3ccccc3c2)n[nH]1	80.2% (inactive)	9.6%
CCCCCCn1c(=O)[nH]c2nc3cc(N)c(C)cc3nc2c1=O	4.4% (inactive)	–
NC(=S)n1[nH]c(-c2ccc([N+](=O)[O-])cc2)c(N=Nc2ccccc2[N+](=O)[O-])c1=O	69.4% (inactive)	20.6%
CC(C)c1ccc(OCC(O)CN2CCCC2)cc1 (stereo unspecified)	-4.2% (inactive)	–
Cc1ccc(OCC(=O)N/N=C/C=C/c2ccco2)cc1	53.6% (inactive)	27.1%
C(=C\c1ccco1)/c1nc2ccccc2[nH]1	65.6% (active)	–
O=C(CC1(O)C(=O)N(C/C=C/c2ccccc2)c2ccccc21)c1ccccn1 (stereo unspecified)	0% (inactive)	–
COc1ccc(OC)c(Nc2nc(=O)c3cccnc3s2)c1	81.8% (active)	–
O=C(CSc1cccc2cccnc12)Nc1ccccc1F	12.1% (inactive)	–
Cc1nonc1C1CCCN1Cc1cn[nH]c1-c1ccc2c(c1)OCO2 (stereo unspecified)	6.8% (inactive)	–
CCOc1ccc(/C=c2\sc3nc(-c4ccco4)nn3c2=O)cc1OCC	31.7% (inactive)	–
CS(=O)(=O)N(CC(=O)N1CCCC1)Cc1ccc(Cl)c(Cl)c1	9.7% (inactive)	–
Cc1ccc(NC(=O)CN2C(=O)S/C(=C/c3ccc(-c4cccc(C(=O)O)c4)o3)C2=O)cc1	62.3% (active)	–
O=C(NN1C(=O)C2CC=C(Cl)CC2C1=O)c1ccncc1 (stereo unspecified)	61.5% (active)	–
CCOC(=O)C1=C(Cc2ccc(Cl)cc2)C(=O)c2ccccc2C1=O	66.8% (inactive)	19.3%
NNC(=O)c1cc(O)c(O)c(O)c1	63.1% (active)	–
O=C(NCc1ccco1)c1cccn2c(=O)c3cc4ccccc4cc3nc12	54.4% (active)	–
CC1CN=C(Nc2cccc(S(=O)(=O)N(C)C)c2)S1 (stereo unspecified)	-0.9% (inactive)	–

Structure (SMILES)	inhibition	inhibition [1]
CCc1ccccc1N1CSC2=C(C#N)C(c3cc(OC)c(OC)cc3OC)CC(=O)N2C1 (stereo unspecified)	75.6% (inactive)	34.5%
CCCN1CCC(=O)N([C@H](CO)c2ccccc2)CC1	5.6% (inactive)	–
CCOC(=O)c1cnn(-c2nc(-c3ccccc3)nc3c2COC(C)(C)C3)c1N	-0.5% (inactive)	–
OCC1(CCCc2ccccc2)CCN(Cc2ccc(F)cc2)CC1	-2.6% (inactive)	–
CCNc1nc(-c2cc(C)n(Cc3ccco3)c2C)cs1	71.4% (inactive)	-8.8%
CCOC(=O)C1=C(Cc2ccc(F)cc2)C(=O)c2ccccc2C1=O	76% (inactive)	27.8%
O=C(Cn1c(-c2ccco2)nc2ccccc21)N1CCCCC1	-14.9% (inactive)	–
O=C(Nc1ccccc1)c1ccc2nc(-c3ccco3)c(-c3ccco3)nc2c1	57.1% (inactive)	-4.3%
CNC(=S)N1CCN=C1Nc1nc(C)cc(C)n1	3.5% (inactive)	–
Fc1ccc(N=c2ssnc2Cl)c(F)c1	91.2% (active)	–
Cc1ccc2c(c1)N(CCCC(=O)NCc1ccc3c(c1)OCO3)C(=O)CO2	9.3% (inactive)	–
Cc1[nH]c2ccccc2c1/C=N/Nc1nncn1N	-14.7% (inactive)	–
NC(=S)n1[nH]c(-c2ccc([N+](=O)[O-])cc2)c(N=Nc2ccc(O)cc2)c1=O	-5.9% (inactive)	–
CCCCCC(=O)N(O)C1CC(=O)N(c2ccccc2)C1=O (stereo unspecified)	44.4% (inactive)	–
COCCNC(=O)C(c1ccc(OC)cc1)N(CCOC)C(=O)CCC(=O)Nc1nccs1 (stereo unspecified)	-3.6% (inactive)	–
CCc1ccc2[nH]c(=O)c(C(c3nnnn3CC3CCCO3)N3CCCc4ccccc43)cc2c1 (stereo unspecified)	73% (inactive)	15.4%
N#Cc1c(-c2ccccc2)cc(-c2ccco2)c(C#N)c1N	53.5% (active)	–
CCn1c(SCC(=O)N2CCC(C)CC2)nc2c1c(=O)n(C)c(=O)n2C	2.5% (inactive)	–
O=C(Nc1ccc(-c2nc3ccccc3o2)cc1)c1ccc2c(c1)OCO2	66.2% (active)	–
O=C(/C=C/c1ccc(Br)o1)NCc1ccccc1	76.8% (inactive)	13.4%

From PubChem BioAssay AID2073 (Sanford-Burnham Center for Chemical Genomics, 2009)
